From PubChem BioAssay (NCI)
Compounds without any hit were thinned out: in the full panel of roughly 83,000, 20% have a hit.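 Values shown are percent growth following 48 h exposure of cells in 96-well plates to a single concentration of compound; below 10 was considered active.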 Calls of active or inactive are those of the source.

Tests used:
Experiment in all cases: NCI-60 one-dose screen, 48 h (100 = growth as untreated, 0 = no growth, -100 = all killed)
Settings in all cases: 10 µM unless noted
DU-145 prostate = tested on: DU-145 prostate
K-562 leukemia = tested on: K-562 leukemia
MALME-3M melanoma = tested on: MALME-3M melanoma
MDA-MB-231 breast = tested on: MDA-MB-231 breast
RXF 393 renal = tested on: RXF 393 renal
SF-268 CNS = tested on: SF-268 CNS
SF-539 CNS = tested on: SF-539 CNS
UACC-257 melanoma = tested on: UACC-257 melanoma
M14 melanoma = tested on: M14 melanoma
HCT-15 colon = tested on: HCT-15 colon
HT29 colon = tested on: HT29 colon
SNB-75 CNS = tested on: SNB-75 CNS
SNB-19 CNS = tested on: SNB-19 CNS
U251 CNS = tested on: U251 CNS
PC-3 prostate = tested on: PC-3 prostate
SK-MEL-5 melanoma = tested on: SK-MEL-5 melanoma
UACC-62 melanoma = tested on: UACC-62 melanoma
LOX IMVI melanoma = tested on: LOX IMVI melanoma
SK-MEL-28 melanoma = tested on: SK-MEL-28 melanoma

Measured: growth

O=[N+]([O-])c1cccc([I+]c2ccccc2)c1
inactive: DU-145 prostate 58.5% | K-562 leukemia 27.3% | MALME-3M melanoma 49.4% | MDA-MB-231 breast 83.2% | RXF 393 renal 72.4% | SF-268 CNS 50.1% | SF-539 CNS 65.6% | UACC-257 melanoma 80.1% | M14 melanoma 56.6% | HCT-15 colon 52.5% | HT29 colon 27.3% | SNB-75 CNS 46.9% | SNB-19 CNS 71.3% | U251 CNS 52.1% | PC-3 prostate 59.1% | UACC-62 melanoma 52.2% | LOX IMVI melanoma 36.2% | SK-MEL-28 melanoma 61.5%
active: SK-MEL-5 melanoma -2.62%

CCN(CC)CCC(CNc1ccnc2cc(Cl)ccc12)c1ccc(O)cc1 (centres undefined)
active: M14 melanoma 6.04%
inactive: DU-145 prostate 91.4% | K-562 leukemia 10.6% | MALME-3M melanoma 93.5% | MDA-MB-231 breast 74.1% | RXF 393 renal 52.5% | SF-268 CNS 69.5% | SF-539 CNS 88.4% | UACC-257 melanoma 93.4% | HCT-15 colon 109% | HT29 colon 29.5% | SNB-75 CNS 85.7% | SNB-19 CNS 103% | U251 CNS 81.3% | PC-3 prostate 61.1% | SK-MEL-5 melanoma 91.9% | UACC-62 melanoma 103% | LOX IMVI melanoma 50.4% | SK-MEL-28 melanoma 107%

Oc1c(-c2cc(C(F)(F)F)[nH]n2)cc(Cl)c(OCc2ccc(Cl)cc2)c1-c1ccc(Cl)c(C(F)(F)F)c1
active: K-562 leukemia 5.9% | MALME-3M melanoma -30.5% | MDA-MB-231 breast -5.89% | RXF 393 renal -24.7% | SF-268 CNS -5.51% | SF-539 CNS -11.6% | UACC-257 melanoma -2.82% | M14 melanoma -21% | HCT-15 colon -11.5% | HT29 colon 6.96% | SNB-75 CNS -17.6% | U251 CNS 8.65% | PC-3 prostate 4.7% | SK-MEL-5 melanoma -60.2% | UACC-62 melanoma -17.3% | LOX IMVI melanoma 1.76% | SK-MEL-28 melanoma -19.9%
inactive: DU-145 prostate 10.2% | SNB-19 CNS 18.6%

O=C(NCC(c1ccsc1)N1CCCCCC1)c1ccc(C(F)(F)F)cc1 (centres undefined)
inactive: DU-145 prostate 105% | K-562 leukemia 83.7% | MALME-3M melanoma 98.5% | MDA-MB-231 breast 85.1% | RXF 393 renal 85.7% | SF-268 CNS 98.3% | SF-539 CNS 108% | UACC-257 melanoma 108% | M14 melanoma 93% | HCT-15 colon 100% | HT29 colon 82% | SNB-75 CNS 87.6% | SNB-19 CNS 87.9% | U251 CNS 90.7% | PC-3 prostate 88.5% | SK-MEL-5 melanoma 94.9% | UACC-62 melanoma 99.1% | LOX IMVI melanoma 78.9% | SK-MEL-28 melanoma 110%

O=C(Nc1ccc(Cl)c(C(F)(F)F)c1)c1ccc(Nc2ccc(Cl)nn2)cc1
inactive: DU-145 prostate 76.7% | K-562 leukemia 44.2% | MALME-3M melanoma 106% | MDA-MB-231 breast 59.3% | RXF 393 renal 47.8% | SF-268 CNS 80.7% | SF-539 CNS 68.1% | UACC-257 melanoma 74.6% | M14 melanoma 57.4% | HCT-15 colon 46.4% | HT29 colon 61.7% | SNB-75 CNS 84.2% | SNB-19 CNS 76.7% | U251 CNS 51.5% | PC-3 prostate 49.6% | SK-MEL-5 melanoma 59.6% | UACC-62 melanoma 51.9% | LOX IMVI melanoma 54.7% | SK-MEL-28 melanoma 72.5%

CC(CN1CCN(CCOCCO)CC1)CN1c2ccccc2Sc2ccc(Cl)cc21 (centres undefined)
active: K-562 leukemia 6.64% | UACC-257 melanoma -3.9% | M14 melanoma 5.98% | HT29 colon -30.1% | UACC-62 melanoma -42.8%
inactive: DU-145 prostate 70.3% | MALME-3M melanoma 45.1% | MDA-MB-231 breast 29.9% | RXF 393 renal 56.8% | SF-268 CNS 63.8% | SF-539 CNS 79.2% | HCT-15 colon 32.7% | SNB-75 CNS 69.7% | SNB-19 CNS 100% | U251 CNS 58.6% | PC-3 prostate 43.9% | SK-MEL-5 melanoma 16.1% | LOX IMVI melanoma 20.5% | SK-MEL-28 melanoma 49%

[O-]/[N+](=C\c1ccccc1)CC1(O)CCCCC1
inactive: DU-145 prostate 109% | K-562 leukemia 95.7% | MALME-3M melanoma 108% | MDA-MB-231 breast 101% | RXF 393 renal 107% | SF-268 CNS 105% | SF-539 CNS 97% | UACC-257 melanoma 102% | M14 melanoma 109% | HCT-15 colon 98.4% | HT29 colon 102% | SNB-75 CNS 81.1% | SNB-19 CNS 99.4% | U251 CNS 97.6% | PC-3 prostate 108% | SK-MEL-5 melanoma 105% | UACC-62 melanoma 102% | LOX IMVI melanoma 101% | SK-MEL-28 melanoma 106%

Clc1ccc2c(c1)-c1ccccc1C1=NCCN12
inactive: DU-145 prostate 30.8% | MALME-3M melanoma 11.5% | MDA-MB-231 breast 45.6% | SF-268 CNS 41.1% | SF-539 CNS 33.8% | UACC-257 melanoma 14.2% | M14 melanoma 37.8% | HCT-15 colon 20% | SNB-75 CNS 49.5% | SNB-19 CNS 41.6% | U251 CNS 25% | PC-3 prostate 28.5% | SK-MEL-5 melanoma 19.9% | UACC-62 melanoma 30.3% | LOX IMVI melanoma 11.7% | SK-MEL-28 melanoma 43.2%
active: K-562 leukemia 9.07% | RXF 393 renal 2.19% | HT29 colon 4.08%

CCc1ccc(Nc2ncnc3c2cnn3-c2cccc(Br)c2)cc1
inactive: DU-145 prostate 104% | K-562 leukemia 106% | MALME-3M melanoma 99% | MDA-MB-231 breast 103% | RXF 393 renal 100% | SF-268 CNS 98% | SF-539 CNS 102% | UACC-257 melanoma 88.6% | M14 melanoma 98.6% | HCT-15 colon 101% | HT29 colon 108% | SNB-75 CNS 78.4% | SNB-19 CNS 95.3% | U251 CNS 94.3% | PC-3 prostate 94.9% | SK-MEL-5 melanoma 96.6% | UACC-62 melanoma 91.7% | LOX IMVI melanoma 96.3% | SK-MEL-28 melanoma 107%

COc1ccc(C2C=C(c3ccc(Cl)cc3)N=C3SC=CN32)cc1 (centres undefined)
inactive: DU-145 prostate 129% | K-562 leukemia 104% | MALME-3M melanoma 108% | MDA-MB-231 breast 112% | RXF 393 renal 122% | SF-268 CNS 119% | SF-539 CNS 104% | UACC-257 melanoma 108% | M14 melanoma 109% | HCT-15 colon 110% | HT29 colon 106% | SNB-75 CNS 86.7% | SNB-19 CNS 115% | U251 CNS 105% | PC-3 prostate 86.7% | SK-MEL-5 melanoma 111% | UACC-62 melanoma 116% | LOX IMVI melanoma 99.6% | SK-MEL-28 melanoma 97.6%

C/C(=N\OC(=O)Nc1cccc(Cl)c1)c1ccccc1
inactive: DU-145 prostate 102% | K-562 leukemia 90.1% | MALME-3M melanoma 98.2% | MDA-MB-231 breast 103% | RXF 393 renal 87.5% | SF-268 CNS 113% | SF-539 CNS 104% | UACC-257 melanoma 104% | M14 melanoma 108% | HCT-15 colon 94.2% | HT29 colon 94.4% | SNB-75 CNS 80.4% | SNB-19 CNS 106% | U251 CNS 93.5% | PC-3 prostate 94% | SK-MEL-5 melanoma 94.8% | UACC-62 melanoma 93.7% | LOX IMVI melanoma 110% | SK-MEL-28 melanoma 95.2%

O=C(CN1CCN(c2ccccc2)CC1)N1CCN(c2nnc(-c3ccc(Cl)cc3)c(-c3ccc(Cl)cc3)n2)CC1
inactive: DU-145 prostate 76% | K-562 leukemia 22.4% | MALME-3M melanoma 126% | MDA-MB-231 breast 76.4% | RXF 393 renal 49.9% | SF-268 CNS 65.2% | SF-539 CNS 60.2% | UACC-257 melanoma 61.6% | M14 melanoma 69.5% | HCT-15 colon 45.4% | HT29 colon 32.3% | SNB-75 CNS 66.8% | SNB-19 CNS 82.1% | U251 CNS 60.4% | PC-3 prostate 26.6% | SK-MEL-5 melanoma 44.2% | UACC-62 melanoma 63.1% | LOX IMVI melanoma 64.6% | SK-MEL-28 melanoma 81.9%

O=C(/C=C/c1ccccc1)n1c(-c2ccccc2)nc2ccccc21
inactive: DU-145 prostate 113% | K-562 leukemia 103% | MALME-3M melanoma 112% | MDA-MB-231 breast 117% | RXF 393 renal 102% | SF-268 CNS 110% | SF-539 CNS 95.3% | UACC-257 melanoma 92.4% | M14 melanoma 104% | HCT-15 colon 98.2% | HT29 colon 110% | SNB-75 CNS 85.6% | SNB-19 CNS 94.7% | U251 CNS 96.2% | PC-3 prostate 95.6% | SK-MEL-5 melanoma 97.4% | UACC-62 melanoma 103% | LOX IMVI melanoma 100% | SK-MEL-28 melanoma 108%

O=C1c2ccccc2C2N1CCC1CCc3ccccc3N12 (centres undefined)
inactive: DU-145 prostate 117% | K-562 leukemia 89.4% | MALME-3M melanoma 88.9% | MDA-MB-231 breast 92.7% | RXF 393 renal 106% | SF-268 CNS 111% | SF-539 CNS 88.9% | UACC-257 melanoma 102% | M14 melanoma 97.1% | HCT-15 colon 94.5% | HT29 colon 100% | SNB-75 CNS 94.3% | SNB-19 CNS 96.2% | U251 CNS 89.7% | PC-3 prostate 76.3% | SK-MEL-5 melanoma 98% | UACC-62 melanoma 82.2% | LOX IMVI melanoma 100% | SK-MEL-28 melanoma 109%

C#CC[C@@H]1C[C@]2(C)[C@H]3CC=C4[C@H]5[C@@H](C)[C@H](C)CC[C@]5(C(=O)NCCCCN)CC[C@@]4(C)[C@]3(C)CC[C@H]2C(C)(C)[C@H]1OC(C)=O
active: K-562 leukemia -26.6%
inactive: DU-145 prostate 58.6% | MALME-3M melanoma 98.9% | MDA-MB-231 breast 39.5% | RXF 393 renal 56.4% | SF-268 CNS 69.8% | SF-539 CNS 84.7% | UACC-257 melanoma 115% | M14 melanoma 66.6% | HCT-15 colon 31.9% | HT29 colon 10.5% | SNB-75 CNS 81.1% | SNB-19 CNS 73.9% | U251 CNS 40.7% | PC-3 prostate 47.5% | SK-MEL-5 melanoma 94.9% | UACC-62 melanoma 106% | LOX IMVI melanoma 18.6% | SK-MEL-28 melanoma 100%

COC(=O)C(CCC(=O)CCl)N1C(=O)c2ccccc2C1=O (centres undefined)
active: LOX IMVI melanoma -44.1%
inactive: DU-145 prostate 87.6% | K-562 leukemia 28.6% | MALME-3M melanoma 42.2% | MDA-MB-231 breast 84.6% | RXF 393 renal 25.8% | SF-268 CNS 56.5% | SF-539 CNS 64.9% | UACC-257 melanoma 69.7% | M14 melanoma 39.9% | HCT-15 colon 48.1% | HT29 colon 34.3% | SNB-75 CNS 91.5% | SNB-19 CNS 99.9% | U251 CNS 47.1% | PC-3 prostate 60.3% | SK-MEL-5 melanoma 71.3% | UACC-62 melanoma 64.8% | SK-MEL-28 melanoma 87%
